High-throughput results deposited in PubChem BioAssay by The Scripps Research Institute Molecular Screening Center.
Compounds with a hit are over-represented: about 3.5% of the library has one in this group of screens.
GPR151 ag = activates the human receptor GPR151. Q8TDV0. PathHunter beta-arrestin GPR151 cells, luminescence. activation, % at 11.2 µM. 1% of 650,000 active; in the data active = activation above about 4.9%;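 note: 0% = median of compound wells and 100% = cells with positive control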
Target sequence (Q8TDV0 whole entry, looked up): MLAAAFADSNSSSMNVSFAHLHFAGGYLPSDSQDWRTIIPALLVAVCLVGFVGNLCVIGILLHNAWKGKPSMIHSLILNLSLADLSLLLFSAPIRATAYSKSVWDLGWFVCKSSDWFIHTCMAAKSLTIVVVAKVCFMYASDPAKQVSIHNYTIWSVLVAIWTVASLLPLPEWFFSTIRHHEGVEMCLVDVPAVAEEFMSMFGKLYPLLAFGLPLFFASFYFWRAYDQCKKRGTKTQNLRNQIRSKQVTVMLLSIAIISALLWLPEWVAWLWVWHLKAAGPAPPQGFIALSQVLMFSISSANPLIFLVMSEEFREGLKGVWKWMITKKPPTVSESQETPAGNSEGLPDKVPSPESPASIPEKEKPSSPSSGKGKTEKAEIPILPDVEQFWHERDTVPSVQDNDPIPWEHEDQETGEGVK
FBW7 act = activators of human E3 ligase FBW7 | AID 1259310 | normalized activity (activation), % at 26.1 µM | Q969H0 | 0.13% of 650,000 active | AlphaScreen FBW7–phospho-cyclin E peptide binding, activator screen; in the data active = normalized activity above about 1.9%;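 note: purified mutant Fbw7 with reduced substrate affinity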
MITF primary = inhibitors of human MITF; 0.91% of 650,000 active; O75030; AlphaScreen MITF homodimerization, bead proximity signal; AID 1259374; inhibition, % at 2.6 µM; in the data active = inhibition above about 50%;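 note: 0% = vehicle wells with protein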
TEAD-YAP block = TEAD-YAP interaction inhibition. HEK-TIYL cells, TEAD-Gal4/YAP UAS-luciferase luminescence. inhibition, % at 9.12 µM. 1.4% of 640,000 active; in the data active = inhibition above about 32%;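 note: 0% = median of test compound wells and 100% = reference inhibitor wells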
Starred values were filed as active, the others as inactive.

How did COc1ccccc1N1CCN(C(=O)COc2ccc(Br)cc2C)CC1 do in these assays?
GPR151 ag: 2; FBW7 act: 0; MITF primary: 6; TEAD-YAP block: 49*

Results for Cc1cc(C)cc(N=C2NC(=O)/C(=C/c3ccc(OCc4ccc(Br)cc4)c(Br)c3)S2)c1 ?
GPR151 ag: 0; FBW7 act: 0; MITF primary: -1; TEAD-YAP block: -12

How did COC(=O)c1ccc(-c2csc(NC(=O)c3ccccc3NS(=O)(=O)c3ccc(C)cc3)n2)cc1 do in these assays?
GPR151 ag: 0; FBW7 act: 0; MITF primary: 17; TEAD-YAP block: 8

Results for CN1CCC(N(C)Cc2cccc(Cl)c2Cl)CC1 ?
GPR151 ag: 2; FBW7 act: 0; MITF primary: 12; TEAD-YAP block: 0

What do the screens show for `CCC1CCCCN1Cc1cc(OC)c(OC)cc1[N+](=O)[O-]` (configuration not stated)?
GPR151 ag: 1; FBW7 act: 0; MITF primary: 6; TEAD-YAP block: -3

How did Cn1c(SCC(=O)N2CCCC2)nnc1-c1ccccc1O do in these assays?
GPR151 ag: -1; FBW7 act: 0; MITF primary: 24; TEAD-YAP block: 58*

Results for c1cc2c(cc1-c1cnc3ccc(NC4CCOCC4)nn13)OCO2 ?
GPR151 ag: 0; FBW7 act: 0; MITF primary: -28; TEAD-YAP block: 54*

What do the screens show for `Brc1cccc(CNCc2cccnc2)c1`?
GPR151 ag: 1; FBW7 act: 0; MITF primary: 16; TEAD-YAP block: 4

What do the screens show for `CC1=NN(c2ccc(C(=O)O)cc2)C(=O)/C1=C\c1ccc([N+](=O)[O-])o1`?
GPR151 ag: -1; FBW7 act: 0; MITF primary: 71*; TEAD-YAP block: 6

Results for CCC(=O)Nc1ccc(C2=NNC(=NCCc3ccccc3)SC2)cc1 ?
GPR151 ag: 1; FBW7 act: 0; MITF primary: -11; TEAD-YAP block: -9

How did CC1(Cc2ccc(S(C)(=O)=O)cc2)C(=O)Nc2cc(C(F)(F)F)ccc21 (configuration not stated) do in these assays?
GPR151 ag: 1; FBW7 act: 0; MITF primary: -14; TEAD-YAP block: -1

How did CCOC(=O)C1=C(C)N=c2s/c(=C/c3cc(Br)c(Br)o3)c(=O)n2C1c1cccs1 (configuration not stated) do in these assays?
GPR151 ag: -1; FBW7 act: 0; MITF primary: 3; TEAD-YAP block: -10

How did Cc1ccc2nc(-c3cc4ccccc4oc3=N)[nH]c2c1 do in these assays?
GPR151 ag: -7; FBW7 act: 0; MITF primary: -28; TEAD-YAP block: 93*

How did O=C(Nc1ccncc1)c1ccc(C(=O)c2ccccc2)cc1 do in these assays?
GPR151 ag: -3; FBW7 act: 0; MITF primary: -10; TEAD-YAP block: 55*

Results for COc1cccc(C2CC(=O)N3C(=C2C#N)SCC3(O)c2cccc(OC)c2)c1 (configuration not stated) ?
GPR151 ag: 1; FBW7 act: 0; MITF primary: -16; TEAD-YAP block: 51*

How did c1ccc2c(c1)CC/C2=N/Nc1ccc2ccccc2n1 do in these assays?
GPR151 ag: -1; FBW7 act: 0; MITF primary: 12; TEAD-YAP block: 74*

How did CCOC(=O)C1=C(C)NC(=O)NC1c1cc(Br)c(OCc2ccccc2)c(OC)c1 (configuration not stated) do in these assays?
GPR151 ag: 1; FBW7 act: 0; MITF primary: 22; TEAD-YAP block: -4

How did CCOC(=O)c1c(C)c(C(=O)Nc2cc(C)ccc2OC)c(C)n1CC do in these assays?
GPR151 ag: 1; FBW7 act: 0; MITF primary: 3; TEAD-YAP block: 41*

Results for COCC(=O)N1CCN(Cc2csc(-c3ccccc3)n2)CC1 ?
GPR151 ag: 1; FBW7 act: 0; MITF primary: 14; TEAD-YAP block: -31

What do the screens show for `CC(C)(C)c1ccc(Oc2coc3cc(O)ccc3c2=O)cc1`?
GPR151 ag: 0; FBW7 act: 1; MITF primary: 18; TEAD-YAP block: 64*

Results for COc1ccc(C[C@@H]2NC(=O)[C@H]3CN(C(=O)c4ccc(-c5ccccc5)cc4)CCN3C2=O)cc1 ?
GPR151 ag: 2; FBW7 act: 1; MITF primary: 21; TEAD-YAP block: 10

What do the screens show for `CC(C)OC(=O)c1ccccc1-c1ccccc1C(=O)O`?
GPR151 ag: 2; FBW7 act: 0; MITF primary: 20; TEAD-YAP block: 3

What do the screens show for `O=C1N[C@H](CO)C(=O)N2CCN(C(=O)c3cc(Cl)cc(Cl)c3)C[C@H]12`?
GPR151 ag: 1; FBW7 act: 0; MITF primary: -1; TEAD-YAP block: 11

What do the screens show for `CN(Cc1ccccn1)C(=O)CC1C(=O)NCCN1Cc1ccc(F)c(F)c1` (configuration not stated)?
GPR151 ag: -1; FBW7 act: 0; MITF primary: 0; TEAD-YAP block: -12
